Sampled rows, rich in hits. Any-hit rate of the full collection: about 4.1%.
DAX1 inh-1 – inhibitors of human orphan nuclear receptor DAX1 (NR0B1); inhibition, % at 6.75 µM; 340,000 compounds, 0.99% hits; HEK293 Gal4-DAX1 luciferase reporter, luminescence;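 active = inhibition above the mean over all tested compounds plus 3 SD, cut at about 4.2% in these data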;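 also: inhibition shows as a rise in luminescence from relieved DAX1 repression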
Target sequence (P51843 207-470 limits assumed): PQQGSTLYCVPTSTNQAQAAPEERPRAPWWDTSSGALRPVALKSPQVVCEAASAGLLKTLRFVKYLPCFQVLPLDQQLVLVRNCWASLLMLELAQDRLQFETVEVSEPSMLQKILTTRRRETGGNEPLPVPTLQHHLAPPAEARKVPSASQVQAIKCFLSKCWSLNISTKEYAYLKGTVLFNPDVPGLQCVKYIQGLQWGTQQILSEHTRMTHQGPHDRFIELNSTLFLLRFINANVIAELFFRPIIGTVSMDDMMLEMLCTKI
DAX1 inh-2 – inhibitors of DAX1 repression of SF-1 activated StAR promoter. HEK293T StAR-luciferase reporter, SF-1/DAX-1 repression relief. inhibition, % at 6.8 µM. 370,000 compounds, 1.1% hits;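 active = inhibition above the mean over all tested compounds plus 3 SD, cut at about 3.6% in these data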;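 also: higher inhibition means more luminescence from relief of DAX-1 repression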
hgDAF-12 ag – agonists of H. glycines DAF-12 nuclear receptor; AID 687014; activation, % at 6.8 µM; 370,000 compounds, 1.8% hits; HEK293 GAL4-hgDAF12 UAS-luciferase reporter, agonist luminescence; normalized to butyrate control;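 active = activation above a cutoff set at the mean of all screened compounds plus 3 SD, cut at about 10% in these data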
ssDAF-12 act – activators of S. stercoralis DAF-12 nuclear receptor | 370,000 compounds, 1% hits | activation, % at 6.8 µM | AID 652126 | HEK293 ssDAF-12/GRIP1 lit1-tk-luc reporter, luminescence; % of 3 µM dafachronic acid response;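 active = activation above the mean over all tested compounds plus 3 SD, cut at about 0.9% in these data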
hcDAF12 agonist – activators of H. contortus DAF-12 nuclear receptor; HEK293 hcDAF-12 lit1-tk-luc reporter, luminescence; 0% DMSO, 100% Δ7-dafachronic acid; activation, % at 6.8 µM; 370,000 compounds, 1.4% hits; AID 652067;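 active = activation above the mean of all tested compounds plus 3 SD, cut at about 5.5% in these data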
Numbers stand for hits; 0 = inactive; - = not tested or not shown.

SMILES	DAX1 inh-1	DAX1 inh-2	hgDAF-12 ag	ssDAF-12 act	hcDAF12 agonist
COc1cccc(-c2cc(C(=O)NCc3cccs3)no2)c1	0	0	13	0	0
CCSc1nnc(NC(=O)C2CCCCC2C(=O)O)s1 (stereo unspecified)	0	0	0	0	0
Cc1ccccc1N1C(=O)CC2(CCCC2)CC1=O	0	0	0	1.1	0
CC(C)C(OC(=O)c1cc2c(s1)CCCCC2)C(=O)NC(N)=O (stereo unspecified)	0	0	0	0	5.8
O=C1CSc2ccc(C(=O)N3CCCC(C(=O)N4CCN(c5ccc(F)cc5)CC4)C3)cc2N1 (stereo unspecified)	-	0	0	0	0
O=C(Nc1ccc(OC(F)(F)F)cc1)Nc1c(-c2ccccc2)nc2ncccn12	-	0	0	0	0
Oc1ccc(-c2[nH]ncc2-c2ccc(Br)cc2)c(O)c1	6.4	0	0	0	0
COCCNC(=O)c1cc(-c2cccc(OC)c2)on1	0	0	11	0	0
COc1ccc(-c2nnc(-c3ccc(C)cc3)o2)cc1	0	0	0	0	0
O=C(NCc1ccc(F)c(F)c1)C1Cc2c(-c3ccc4c(c3)OCO4)ccnc2O1 (stereo unspecified)	-	0	0	0	0
O=C(CCCc1ccccc1)c1ccccc1	4.9	0	0	0	5.6
Clc1ccccc1OCc1nnc(-c2ccccc2)o1	0	0	13	0	0
Cc1ccc(NCc2ccc(O)c3ncccc23)cc1	0	0	0	0	0
Cc1ccnc(N(C(=O)c2cccs2)C(=O)c2cccs2)c1	0	0	13	0	0
COc1ccc(NC(=O)COC(=O)c2cc(OC)c(OC)c(OC)c2)c([N+](=O)[O-])c1	0	0	0	0	0
CCOC(=O)[C@]12CCCCC/C=C\1N(Cc1ccc(OC)cc1)C(=O)[C@H]2CC(=O)N1CCCCC1	-	0	0	0	0
CCc1ccc(-c2csc3ncn(CC)c(=O)c23)cc1	0	0	0	17.8	0
CCOC(=O)[C@@H](C)N1[C@@H](C)[C@H](c2ccccc2)Oc2ccc(Cl)cc2S1(=O)=O	-	0	0	0	0
CCOc1ccc(N(C(C)C(=O)N2CCCCCC2)S(C)(=O)=O)cc1 (stereo unspecified)	0	0	0	1.5	0
O=C(Nc1ccccc1)C1=C[C@@H](c2ccc(Br)cc2)C[C@@H](OCCCCO)O1	0	0	0	0	0
COc1ccc(-c2ccc(S(=O)(=O)N3CCCC3)cc2)cc1	5.2	0	0	0	0
COc1cc(C(=O)NNC(=O)C2CC=CCC2C(=O)O)cc(OC)c1OC (stereo unspecified)	0	0	0	1.9	0
CCCCCn1nnnc1C1(C)CCCCC(=O)N1Cc1ccco1 (stereo unspecified)	-	0	0	0	0
CCC(C)[C@H](NC(=O)N1CC(=O)Nc2ccccc21)C(=O)N[C@@H](Cc1c[nH]c2ccccc12)C(=O)O (stereo partly specified)	0	0	0	0	5.9
Cc1ccc(Cc2c(-c3ccc(Cl)cc3)nc3cc(C)c(Br)c(C)n23)cc1	-	4.1	0	1.2	0
SMILES	DAX1 inh-1	DAX1 inh-2	hgDAF-12 ag	ssDAF-12 act	hcDAF12 agonist
CC(=O)ONC(=Nc1ccccc1)c1nonc1N	5.2	0	0	0	0
C=CCn1c(C)nc2c(sc3nc4c(cc32)COC(C)(C)C4)c1=O	4.7	0	13	0	0
N/C(=N\OC(=O)C1CCCCC1)c1ccccn1	0	0	12	0	0
CCn1nc(C)c(/C=N/NC(=O)c2ccoc2C)c1C	0	0	0	0	0
CCN(CC)S(=O)(=O)c1ccc2c(c1)c(=O)c(C(=O)NCCCN(C)c1ccccc1)cn2C	0	0	0	0	0
CCn1c(SCC(=O)Nc2ccc(C(C)C)cc2)nnc1-c1ccc(C(C)(C)C)cc1	-	0	0	0	0
CCOC(=O)C(Nc1ccc2ccccc2c1)C(=O)OCC	0	0	0	0	5.7
CC(=O)c1cc(-c2csc(C=O)c2)c(=O)n2c1CCC2	-	0	0	0	0
COc1cccc(-c2cc(C(=O)Nc3cccc(O)c3)no2)c1	0	0	11	0	0
O=Cc1ccc(/C=C2\c3ccccc3C(=O)N2c2ccccc2)o1	-	0	0	0	0
COc1ccc(CSc2nnnn2-c2ccccc2)cc1	0	0	0	0	0
O=C(Nc1ccc(Oc2ccccc2)nc1)C1CCCCN1Cc1ccc(O)cc1 (stereo unspecified)	0	3.9	0	0	0
COC(=O)[C@]12C[C@H](CC(=O)N3CCOCC3)C(=O)N(Cc3ccccc3)C1=C[C@H](C(C)C)O[C@@H]2C1CC1	-	0	0	0	0
CC(=O)CC[C@H]1CC[C@]2(CCCN(C(=O)c3ccco3)C2)O1	-	0	0	0	0
CCOc1ccc(CCN2CN(CC)CNC2=S)cc1OCC	4.9	0	0	0	0
O=c1c2ccccc2oc2cc(NCCCN3CCOCC3)ccc12	0	0	11.7	0	0
CCOc1ccc(CCNS(=O)(=O)c2c(C)nc3sccn3c2=O)cc1OCC	-	0	0	0	0
CCCC(=O)OCC(=O)Nc1ccc(N=Nc2ccccc2)cc1	0	0	11.3	0	5.7
N#CCOc1nc(N2CCOCC2)nc(N2CCOCC2)n1	6.0	0	0	0	0
O=c1cc(CCl)[nH]c2nc3ccccc3n12	0	0	0	0	0
CC(C)(C)c1cc(N2CCOCC2)n2ncc(-c3ccc(Cl)cc3)c2n1	0	0	0	0	0
c1ccc(C2CCC3(CC2)CCC3NCc2cccs2)cc1 (stereo unspecified)	-	-	0	0	0
CC(C)[C@H](NC(=O)N1CCOCC1)C(=O)N1CCC[C@H]1C(=O)NCc1ccccc1	-	0	0	0	0
O=C(CCCC(=O)c1ccc(O)cc1)c1ccc(O)cc1	0	0	10.5	0	0
COC(=O)CNC(=O)[C@H](Cc1ccccc1)NC1(C(=O)NCCc2c[nH]c3ccccc23)CCCCC1	-	-	0	0	0
SMILES	DAX1 inh-1	DAX1 inh-2	hgDAF-12 ag	ssDAF-12 act	hcDAF12 agonist
COc1ccc(CNC(=O)Cc2ccc(NC(=O)C3=C(C)OCCS3)cc2)cc1	0	0	11	0	0
O=C(NCC1CCCO1)c1ccc[nH]1 (stereo unspecified)	0	0	0	0	0
CCOC(=O)c1nnsc1Nc1ccc(C)c(C)c1	4.3	0	0	0	0
O=C(C1CCN(S(=O)(=O)c2cccc3cccnc23)CC1)N1CCN(c2ccccc2)CC1	0	0	12	0	0
O=C(c1ccccc1I)N1CCC(Oc2cccnc2)CC1	-	0	0	0	0
CCOc1ccc(N2C(=O)CC(N3CCN(c4ccc([N+](=O)[O-])cc4)CC3)C2=O)cc1 (stereo unspecified)	0	0	0	0	0

Screening data from PubChem BioAssay.
